Reference: ChEMBL document CHEMBL2218924, “A broad activity screen in support of a chemogenomic map for kinase signalling research and drug discovery” (Biochem J, 2013)

Experiments:
[1] = target: T1, Ephrin type-A receptor 3 (Homo sapiens) (UniProt P29320); conditions: at 10 µM
T1 sequence (whole entry): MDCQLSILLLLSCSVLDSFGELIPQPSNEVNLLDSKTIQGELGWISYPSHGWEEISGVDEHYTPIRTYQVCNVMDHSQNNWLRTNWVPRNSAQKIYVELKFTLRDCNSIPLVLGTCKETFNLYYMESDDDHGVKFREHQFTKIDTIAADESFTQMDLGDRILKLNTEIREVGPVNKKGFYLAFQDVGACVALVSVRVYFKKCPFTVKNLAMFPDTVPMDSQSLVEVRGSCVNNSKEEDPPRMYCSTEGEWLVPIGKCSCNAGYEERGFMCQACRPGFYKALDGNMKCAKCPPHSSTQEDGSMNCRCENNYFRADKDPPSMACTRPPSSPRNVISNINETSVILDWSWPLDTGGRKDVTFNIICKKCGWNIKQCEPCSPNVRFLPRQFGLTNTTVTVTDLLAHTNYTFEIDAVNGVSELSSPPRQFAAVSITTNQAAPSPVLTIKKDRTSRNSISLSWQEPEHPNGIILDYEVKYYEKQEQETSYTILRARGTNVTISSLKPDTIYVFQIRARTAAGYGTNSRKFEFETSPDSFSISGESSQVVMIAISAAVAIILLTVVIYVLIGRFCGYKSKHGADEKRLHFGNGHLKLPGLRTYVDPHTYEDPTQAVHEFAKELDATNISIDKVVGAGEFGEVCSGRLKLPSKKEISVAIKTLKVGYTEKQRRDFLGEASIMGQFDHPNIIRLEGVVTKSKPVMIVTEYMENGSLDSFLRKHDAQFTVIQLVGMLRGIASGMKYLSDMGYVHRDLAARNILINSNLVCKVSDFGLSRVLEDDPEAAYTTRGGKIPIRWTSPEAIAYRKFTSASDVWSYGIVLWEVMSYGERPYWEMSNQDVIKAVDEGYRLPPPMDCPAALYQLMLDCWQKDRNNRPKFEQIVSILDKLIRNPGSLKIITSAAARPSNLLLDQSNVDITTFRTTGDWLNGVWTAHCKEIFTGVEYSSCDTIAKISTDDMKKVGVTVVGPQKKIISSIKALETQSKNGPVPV

[2] = target: T2, Ephrin type-B receptor 4 (Homo sapiens) (UniProt P54760); conditions: at 1 µM
T2 sequence (whole entry): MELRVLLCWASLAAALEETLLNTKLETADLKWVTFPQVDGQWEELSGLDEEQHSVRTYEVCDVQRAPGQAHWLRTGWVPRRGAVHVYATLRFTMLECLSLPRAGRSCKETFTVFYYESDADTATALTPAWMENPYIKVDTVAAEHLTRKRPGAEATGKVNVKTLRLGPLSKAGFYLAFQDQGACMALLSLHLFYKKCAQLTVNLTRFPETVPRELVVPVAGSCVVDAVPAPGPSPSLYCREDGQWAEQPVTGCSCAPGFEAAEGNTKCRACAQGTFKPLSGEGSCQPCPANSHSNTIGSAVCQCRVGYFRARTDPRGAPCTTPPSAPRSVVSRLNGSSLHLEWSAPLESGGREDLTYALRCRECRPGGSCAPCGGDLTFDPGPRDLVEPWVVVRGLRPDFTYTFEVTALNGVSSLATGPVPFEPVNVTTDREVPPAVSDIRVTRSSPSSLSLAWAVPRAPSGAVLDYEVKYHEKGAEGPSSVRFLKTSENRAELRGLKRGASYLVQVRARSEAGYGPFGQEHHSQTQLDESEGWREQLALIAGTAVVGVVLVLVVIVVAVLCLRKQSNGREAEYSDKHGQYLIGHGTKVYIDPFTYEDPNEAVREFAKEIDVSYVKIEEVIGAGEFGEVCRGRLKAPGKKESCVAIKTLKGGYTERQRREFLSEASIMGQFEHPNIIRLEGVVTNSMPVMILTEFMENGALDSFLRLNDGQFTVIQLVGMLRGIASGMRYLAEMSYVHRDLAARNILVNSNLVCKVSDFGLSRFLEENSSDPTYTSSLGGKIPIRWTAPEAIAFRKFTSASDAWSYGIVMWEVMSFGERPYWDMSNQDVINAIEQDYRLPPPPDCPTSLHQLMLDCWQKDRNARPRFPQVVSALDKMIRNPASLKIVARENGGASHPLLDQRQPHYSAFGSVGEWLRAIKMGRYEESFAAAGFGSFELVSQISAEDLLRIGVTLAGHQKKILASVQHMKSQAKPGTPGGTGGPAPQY

[3] = target: T2, Ephrin type-B receptor 4 (Homo sapiens); conditions: at 10 µM
[4] = target: Receptor tyrosine-protein kinase erbB-4 (Homo sapiens) (UniProt Q15303); conditions: at 1 µM
Receptor tyrosine-protein kinase erbB-4 (Homo sapiens), sequence (Q15303 whole entry): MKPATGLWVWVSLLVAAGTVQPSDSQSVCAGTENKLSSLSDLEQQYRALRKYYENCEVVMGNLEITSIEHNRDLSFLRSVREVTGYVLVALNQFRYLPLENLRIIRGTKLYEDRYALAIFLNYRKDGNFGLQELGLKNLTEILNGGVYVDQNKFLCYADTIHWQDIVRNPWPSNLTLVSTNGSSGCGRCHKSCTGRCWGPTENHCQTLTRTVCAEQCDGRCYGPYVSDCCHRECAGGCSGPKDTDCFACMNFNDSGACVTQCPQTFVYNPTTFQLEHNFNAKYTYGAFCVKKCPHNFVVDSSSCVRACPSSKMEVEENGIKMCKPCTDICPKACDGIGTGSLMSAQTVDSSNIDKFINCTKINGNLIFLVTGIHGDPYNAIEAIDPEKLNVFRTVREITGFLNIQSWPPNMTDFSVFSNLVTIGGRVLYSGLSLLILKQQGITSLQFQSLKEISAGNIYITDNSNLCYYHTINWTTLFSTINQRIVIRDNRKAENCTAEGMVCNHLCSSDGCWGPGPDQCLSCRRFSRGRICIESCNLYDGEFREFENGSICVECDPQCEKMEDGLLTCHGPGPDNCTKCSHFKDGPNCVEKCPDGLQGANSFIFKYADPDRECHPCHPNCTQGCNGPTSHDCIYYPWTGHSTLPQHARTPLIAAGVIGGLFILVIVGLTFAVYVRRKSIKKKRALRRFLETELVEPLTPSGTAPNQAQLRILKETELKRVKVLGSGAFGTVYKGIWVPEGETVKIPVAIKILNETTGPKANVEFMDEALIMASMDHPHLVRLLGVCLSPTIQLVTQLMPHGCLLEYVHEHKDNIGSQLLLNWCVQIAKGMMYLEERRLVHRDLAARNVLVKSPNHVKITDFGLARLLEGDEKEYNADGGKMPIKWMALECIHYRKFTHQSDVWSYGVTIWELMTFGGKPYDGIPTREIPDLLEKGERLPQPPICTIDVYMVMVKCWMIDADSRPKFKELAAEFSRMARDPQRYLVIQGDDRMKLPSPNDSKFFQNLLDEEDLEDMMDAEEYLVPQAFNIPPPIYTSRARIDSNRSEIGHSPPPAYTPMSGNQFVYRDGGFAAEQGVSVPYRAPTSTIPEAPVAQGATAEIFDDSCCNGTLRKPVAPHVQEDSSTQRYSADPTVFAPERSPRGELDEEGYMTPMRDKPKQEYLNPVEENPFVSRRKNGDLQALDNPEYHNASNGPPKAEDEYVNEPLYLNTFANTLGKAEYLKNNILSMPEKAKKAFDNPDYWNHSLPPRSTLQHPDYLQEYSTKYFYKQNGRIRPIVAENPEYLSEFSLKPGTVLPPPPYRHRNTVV

[5] = target: Receptor tyrosine-protein kinase erbB-4 (Homo sapiens) (UniProt Q15303); conditions: at 10 µM
[6] = target: Ephrin type-A receptor 4 (Homo sapiens) (UniProt P54764); conditions: at 1 µM
Ephrin type-A receptor 4 (Homo sapiens), sequence (P54764 whole entry): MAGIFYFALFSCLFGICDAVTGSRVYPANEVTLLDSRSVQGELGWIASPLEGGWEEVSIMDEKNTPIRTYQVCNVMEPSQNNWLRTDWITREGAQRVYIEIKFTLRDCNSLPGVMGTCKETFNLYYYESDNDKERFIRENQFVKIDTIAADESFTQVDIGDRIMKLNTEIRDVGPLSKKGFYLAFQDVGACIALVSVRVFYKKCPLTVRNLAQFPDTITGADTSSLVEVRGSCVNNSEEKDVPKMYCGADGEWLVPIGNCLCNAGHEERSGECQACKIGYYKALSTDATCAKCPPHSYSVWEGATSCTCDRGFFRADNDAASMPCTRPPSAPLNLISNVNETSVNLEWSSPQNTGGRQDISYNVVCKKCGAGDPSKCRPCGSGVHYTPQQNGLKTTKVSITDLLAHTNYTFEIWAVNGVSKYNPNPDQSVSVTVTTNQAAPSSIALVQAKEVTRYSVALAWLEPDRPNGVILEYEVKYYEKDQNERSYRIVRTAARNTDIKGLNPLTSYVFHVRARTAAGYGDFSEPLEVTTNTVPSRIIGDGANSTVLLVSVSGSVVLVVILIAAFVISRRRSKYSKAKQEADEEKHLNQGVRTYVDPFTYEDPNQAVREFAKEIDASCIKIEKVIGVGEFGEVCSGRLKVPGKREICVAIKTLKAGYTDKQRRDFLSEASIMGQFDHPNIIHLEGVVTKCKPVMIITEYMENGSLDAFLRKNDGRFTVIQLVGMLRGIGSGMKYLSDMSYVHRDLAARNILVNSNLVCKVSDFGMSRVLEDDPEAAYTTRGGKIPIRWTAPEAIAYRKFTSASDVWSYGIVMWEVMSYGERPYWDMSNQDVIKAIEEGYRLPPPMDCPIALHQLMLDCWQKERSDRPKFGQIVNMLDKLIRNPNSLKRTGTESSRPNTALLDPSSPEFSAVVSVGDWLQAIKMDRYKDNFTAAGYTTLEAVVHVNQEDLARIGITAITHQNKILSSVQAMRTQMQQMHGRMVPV

[7] = target: Ephrin type-A receptor 4 (Homo sapiens) (UniProt P54764); conditions: at 10 µM
[8] = target: Ephrin type-A receptor 5 (Homo sapiens) (UniProt P54756); conditions: at 1 µM
Ephrin type-A receptor 5 (Homo sapiens), sequence (P54756 whole entry): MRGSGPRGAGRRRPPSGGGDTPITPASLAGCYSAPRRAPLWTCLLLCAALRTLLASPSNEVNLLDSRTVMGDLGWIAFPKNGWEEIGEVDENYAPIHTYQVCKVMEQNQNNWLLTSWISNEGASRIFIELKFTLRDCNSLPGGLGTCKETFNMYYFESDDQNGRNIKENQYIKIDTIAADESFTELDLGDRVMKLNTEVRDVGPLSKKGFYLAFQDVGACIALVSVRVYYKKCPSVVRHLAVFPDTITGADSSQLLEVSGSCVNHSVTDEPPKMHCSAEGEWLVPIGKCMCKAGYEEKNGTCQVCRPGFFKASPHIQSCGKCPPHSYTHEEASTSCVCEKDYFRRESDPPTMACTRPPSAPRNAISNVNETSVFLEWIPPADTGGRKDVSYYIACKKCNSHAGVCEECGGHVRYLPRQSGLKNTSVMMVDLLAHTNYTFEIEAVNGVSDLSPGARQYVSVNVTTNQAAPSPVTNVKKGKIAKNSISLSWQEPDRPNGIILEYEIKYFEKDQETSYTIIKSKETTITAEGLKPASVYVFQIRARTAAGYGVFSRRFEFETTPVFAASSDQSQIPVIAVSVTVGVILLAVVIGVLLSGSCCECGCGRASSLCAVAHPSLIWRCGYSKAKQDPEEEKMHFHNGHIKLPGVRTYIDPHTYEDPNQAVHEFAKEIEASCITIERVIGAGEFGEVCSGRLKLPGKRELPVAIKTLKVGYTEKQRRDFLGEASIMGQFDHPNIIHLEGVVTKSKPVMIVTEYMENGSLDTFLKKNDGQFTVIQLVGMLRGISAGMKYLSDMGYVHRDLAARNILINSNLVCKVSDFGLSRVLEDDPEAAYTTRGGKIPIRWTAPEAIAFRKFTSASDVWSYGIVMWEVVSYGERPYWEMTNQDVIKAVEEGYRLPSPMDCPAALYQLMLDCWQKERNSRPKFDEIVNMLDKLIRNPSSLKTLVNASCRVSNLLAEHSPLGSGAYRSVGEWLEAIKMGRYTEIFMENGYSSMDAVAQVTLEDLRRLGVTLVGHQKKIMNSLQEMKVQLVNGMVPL

[9] = target: Ephrin type-A receptor 5 (Homo sapiens) (UniProt P54756); conditions: at 10 µM
[10] = target: Ephrin type-A receptor 7 (Homo sapiens) (UniProt Q15375); conditions: at 1 µM
Ephrin type-A receptor 7 (Homo sapiens), sequence (Q15375 28-998 limits assumed): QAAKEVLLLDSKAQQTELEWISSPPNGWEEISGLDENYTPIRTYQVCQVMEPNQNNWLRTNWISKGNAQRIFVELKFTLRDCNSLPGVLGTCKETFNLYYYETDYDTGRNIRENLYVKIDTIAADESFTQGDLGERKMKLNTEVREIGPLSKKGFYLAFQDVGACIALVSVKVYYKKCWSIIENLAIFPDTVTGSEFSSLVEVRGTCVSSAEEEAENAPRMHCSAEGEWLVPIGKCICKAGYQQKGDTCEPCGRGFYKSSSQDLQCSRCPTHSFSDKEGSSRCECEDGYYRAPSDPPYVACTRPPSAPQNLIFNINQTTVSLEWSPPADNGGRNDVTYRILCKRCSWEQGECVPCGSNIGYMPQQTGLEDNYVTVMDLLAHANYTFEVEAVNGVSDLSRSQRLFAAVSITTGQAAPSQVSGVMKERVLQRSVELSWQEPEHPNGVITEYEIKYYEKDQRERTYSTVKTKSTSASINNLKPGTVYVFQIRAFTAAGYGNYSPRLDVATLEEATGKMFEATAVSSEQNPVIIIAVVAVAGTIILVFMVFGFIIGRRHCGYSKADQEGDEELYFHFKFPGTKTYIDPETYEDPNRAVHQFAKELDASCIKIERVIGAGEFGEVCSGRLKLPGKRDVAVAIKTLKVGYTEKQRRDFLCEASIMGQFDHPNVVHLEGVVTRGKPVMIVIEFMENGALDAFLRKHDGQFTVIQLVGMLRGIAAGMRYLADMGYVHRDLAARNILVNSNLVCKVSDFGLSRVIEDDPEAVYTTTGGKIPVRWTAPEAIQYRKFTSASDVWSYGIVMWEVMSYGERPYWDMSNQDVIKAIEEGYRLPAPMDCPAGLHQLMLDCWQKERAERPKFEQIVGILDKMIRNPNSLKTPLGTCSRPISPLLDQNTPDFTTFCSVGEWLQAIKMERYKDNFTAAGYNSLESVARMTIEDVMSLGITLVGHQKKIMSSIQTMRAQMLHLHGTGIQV

[11] = target: Ephrin type-A receptor 7 (Homo sapiens) (UniProt Q15375); conditions: at 10 µM
[12] = target: T3, Ephrin type-B receptor 2 (Homo sapiens) (UniProt P29323); conditions: at 1 µM
T3 sequence (whole entry): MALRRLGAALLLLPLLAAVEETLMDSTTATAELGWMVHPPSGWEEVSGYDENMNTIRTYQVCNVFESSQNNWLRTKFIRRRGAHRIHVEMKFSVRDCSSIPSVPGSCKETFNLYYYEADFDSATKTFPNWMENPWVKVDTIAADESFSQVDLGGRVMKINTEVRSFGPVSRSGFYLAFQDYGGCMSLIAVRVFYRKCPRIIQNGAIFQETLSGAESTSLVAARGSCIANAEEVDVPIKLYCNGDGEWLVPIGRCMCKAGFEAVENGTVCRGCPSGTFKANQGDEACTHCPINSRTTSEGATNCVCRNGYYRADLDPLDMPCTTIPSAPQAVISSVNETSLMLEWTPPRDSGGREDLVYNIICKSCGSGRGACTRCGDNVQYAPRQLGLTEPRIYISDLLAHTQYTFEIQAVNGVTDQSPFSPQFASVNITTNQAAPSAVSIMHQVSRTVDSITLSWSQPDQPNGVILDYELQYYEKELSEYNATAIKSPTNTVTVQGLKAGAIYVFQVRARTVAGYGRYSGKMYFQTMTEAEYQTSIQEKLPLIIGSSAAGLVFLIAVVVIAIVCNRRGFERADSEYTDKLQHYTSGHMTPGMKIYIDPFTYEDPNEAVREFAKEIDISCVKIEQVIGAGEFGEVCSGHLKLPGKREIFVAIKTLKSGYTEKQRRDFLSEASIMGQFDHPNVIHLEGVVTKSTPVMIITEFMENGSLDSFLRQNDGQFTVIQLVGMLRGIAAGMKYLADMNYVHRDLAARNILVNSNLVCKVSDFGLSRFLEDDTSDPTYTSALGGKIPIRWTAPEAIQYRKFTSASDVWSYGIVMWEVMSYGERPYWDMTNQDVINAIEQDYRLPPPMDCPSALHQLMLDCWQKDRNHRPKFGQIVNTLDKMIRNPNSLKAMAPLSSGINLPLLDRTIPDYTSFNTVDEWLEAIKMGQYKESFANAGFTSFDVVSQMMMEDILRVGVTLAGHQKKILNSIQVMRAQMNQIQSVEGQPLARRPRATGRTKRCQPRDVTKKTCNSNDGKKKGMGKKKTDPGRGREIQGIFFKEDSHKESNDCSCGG

[13] = target: T3, Ephrin type-B receptor 2 (Homo sapiens); conditions: at 10 µM
[14] = target: T4, Ephrin type-B receptor 3 (Homo sapiens) (UniProt P54753); conditions: at 1 µM
T4 sequence (whole entry): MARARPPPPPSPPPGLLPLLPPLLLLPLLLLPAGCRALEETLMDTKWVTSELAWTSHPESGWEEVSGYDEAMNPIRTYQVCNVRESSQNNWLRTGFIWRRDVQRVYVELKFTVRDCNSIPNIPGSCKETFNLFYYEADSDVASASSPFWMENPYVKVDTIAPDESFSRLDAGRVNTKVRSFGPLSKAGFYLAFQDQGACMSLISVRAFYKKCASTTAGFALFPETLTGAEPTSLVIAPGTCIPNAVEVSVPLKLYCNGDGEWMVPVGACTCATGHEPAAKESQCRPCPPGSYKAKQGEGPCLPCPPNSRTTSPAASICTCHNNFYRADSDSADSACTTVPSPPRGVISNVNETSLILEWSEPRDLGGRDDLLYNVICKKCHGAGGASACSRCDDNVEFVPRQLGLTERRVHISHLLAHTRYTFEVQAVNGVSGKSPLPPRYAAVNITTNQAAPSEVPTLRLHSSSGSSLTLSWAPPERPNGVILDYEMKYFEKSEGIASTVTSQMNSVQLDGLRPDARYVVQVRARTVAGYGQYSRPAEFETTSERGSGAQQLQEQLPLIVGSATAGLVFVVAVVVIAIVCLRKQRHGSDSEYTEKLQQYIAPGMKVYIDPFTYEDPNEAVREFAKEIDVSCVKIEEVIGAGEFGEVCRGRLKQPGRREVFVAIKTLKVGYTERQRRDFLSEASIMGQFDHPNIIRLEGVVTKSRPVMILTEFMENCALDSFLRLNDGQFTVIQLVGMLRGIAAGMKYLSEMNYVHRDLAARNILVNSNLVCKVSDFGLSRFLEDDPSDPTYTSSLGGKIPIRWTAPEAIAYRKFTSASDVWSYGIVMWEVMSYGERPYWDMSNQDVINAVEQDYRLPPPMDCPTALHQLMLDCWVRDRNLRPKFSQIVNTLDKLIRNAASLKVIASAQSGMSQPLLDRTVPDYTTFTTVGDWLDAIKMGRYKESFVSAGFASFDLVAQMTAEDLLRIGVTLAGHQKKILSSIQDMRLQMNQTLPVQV

[15] = target: T4, Ephrin type-B receptor 3 (Homo sapiens); conditions: at 10 µM
[16] = target: Focal adhesion kinase 1 (Homo sapiens) (UniProt Q05397); conditions: at 1 µM
[17] = target: T5, Ephrin type-B receptor 1 (Homo sapiens) (UniProt P54762); conditions: at 10 µM
T5 sequence (whole entry): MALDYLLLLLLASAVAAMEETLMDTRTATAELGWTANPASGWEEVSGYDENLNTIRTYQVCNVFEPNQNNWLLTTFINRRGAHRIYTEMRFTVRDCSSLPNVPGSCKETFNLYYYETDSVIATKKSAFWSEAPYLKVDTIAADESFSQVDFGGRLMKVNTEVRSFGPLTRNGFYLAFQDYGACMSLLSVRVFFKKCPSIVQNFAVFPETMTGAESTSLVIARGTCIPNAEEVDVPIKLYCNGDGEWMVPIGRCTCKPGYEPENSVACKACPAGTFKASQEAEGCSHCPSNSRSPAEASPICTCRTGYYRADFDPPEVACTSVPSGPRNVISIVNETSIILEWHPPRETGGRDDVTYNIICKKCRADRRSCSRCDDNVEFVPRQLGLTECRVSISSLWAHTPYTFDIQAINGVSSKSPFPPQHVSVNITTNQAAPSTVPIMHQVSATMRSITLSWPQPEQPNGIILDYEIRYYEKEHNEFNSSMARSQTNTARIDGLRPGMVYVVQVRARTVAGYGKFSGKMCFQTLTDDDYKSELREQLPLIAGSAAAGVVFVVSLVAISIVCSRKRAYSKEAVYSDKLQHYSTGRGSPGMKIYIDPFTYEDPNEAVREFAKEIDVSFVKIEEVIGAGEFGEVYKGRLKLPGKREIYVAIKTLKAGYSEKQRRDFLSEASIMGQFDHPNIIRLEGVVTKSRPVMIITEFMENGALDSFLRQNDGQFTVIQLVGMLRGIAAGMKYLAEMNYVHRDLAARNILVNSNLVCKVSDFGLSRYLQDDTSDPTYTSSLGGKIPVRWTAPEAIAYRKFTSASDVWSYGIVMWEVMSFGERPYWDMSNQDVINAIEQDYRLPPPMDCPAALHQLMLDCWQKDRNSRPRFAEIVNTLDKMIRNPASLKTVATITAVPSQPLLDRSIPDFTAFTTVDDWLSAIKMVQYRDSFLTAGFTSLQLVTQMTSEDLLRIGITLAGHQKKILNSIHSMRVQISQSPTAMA

Structure (SMILES)	residual activity [1]	residual activity [2]	residual activity [3]	residual activity [4]	residual activity [5]	residual activity [6]	residual activity [7]	residual activity [8]	residual activity [9]	residual activity [10]	residual activity [11]	residual activity [12]	residual activity [13]	residual activity [14]	residual activity [15]	residual activity [16]	residual activity [17]
N/C(=N\[N+](=O)[O-])N/N=C\c1ccc(-c2cccc([N+](=O)[O-])c2)o1	79%	90%	90%	100%	88%	–	–	–	–	–	–	–	–	–	–	–	–
CCc1nc(-c2ccc(OC)cc2)[nH]c1-c1ccncc1	–	112%	101%	–	108%	114%	109%	116%	104%	114%	100%	120%	115%	110% (inactive)	111%	115%	–
COc1ccc2c(c1)/C(=C/c1cnc[nH]1)C(=O)N2	–	98%	77%	127%	–	–	–	–	81%	–	–	–	97%	–	–	99%	59%
